Source: PubChem (National Center for Advancing Translational Sciences (NCATS))
GAA inh – qHTS Assay for Inhibitors of Human alpha-Glucosidase as a Potential Chaperone Treatment of Pompe Disease. Potency, µM (titrated, usually from 76.9 µM), usual class: inhibitors. purified human GAA, 4-MU-alpha-glucoside fluorescence. AID 1466, 2008. Lysosomal alpha-glucosidase (Homo sapiens), P10253. 200,000 compounds, 0.005% hits
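Human alpha-glucosidase, 4 nM, pre-mixed with test compounds before 400 uM 4-methylumbelliferyl substrate; 20 min room temperature at pH 5.0. Fluorescence read after pH 10 stop; AC50 values from Hill-equation fits.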
GAA glycogen – qHTS Assay for Inhibitors and Activators of Human alpha-Glucosidase Cleavage of Glycogen. Lysosomal alpha-glucosidase (Homo sapiens), P10253. recombinant GAA, glycogen substrate, Amplex Red glucose oxidase fluorescence. Potency, µM (series often up to 76.4 µM), usual class: inhibitors. 300,000 compounds, 0.38% hits. AID 2100, 2009;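 note: the screen sought inhibitors and activators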
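Recombinant human enzyme (4 nM); glycogen substrate; 37 C, 40 min, pH 5.0. Readout: coupled glucose oxidase/Amplex Red fluorescence.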
N370S GC mod – qHTS Assay for Inhibitors and Activators of N370S glucocerebrosidase as a Potential Chaperone Treatment of Gaucher Disease; Lysosomal acid glucosylceramidase (Homo sapiens), P04062; N370S GC spleen homogenate, 4MU-glucoside fluorescence; Potency, µM (highest dose often 59.4 µM), actives largely listed as inhibitors; 330,000 compounds, 0.092% hits; AID 2101, 2009
GLA inh pH 4.5 – qHTS Assay for Inhibitors of Human alpha-Galactosidase at pH 4.5; Alpha-galactosidase A (Homo sapiens), P06280; purified enzyme, 4-MU-alpha-Gal fluorescence, pH 4.5; activity change, negative = inhibition, % at 105 µM; 230,000 tested, under 10 active; AID 1467, 2008
Target sequence (P06280 whole entry, looked up): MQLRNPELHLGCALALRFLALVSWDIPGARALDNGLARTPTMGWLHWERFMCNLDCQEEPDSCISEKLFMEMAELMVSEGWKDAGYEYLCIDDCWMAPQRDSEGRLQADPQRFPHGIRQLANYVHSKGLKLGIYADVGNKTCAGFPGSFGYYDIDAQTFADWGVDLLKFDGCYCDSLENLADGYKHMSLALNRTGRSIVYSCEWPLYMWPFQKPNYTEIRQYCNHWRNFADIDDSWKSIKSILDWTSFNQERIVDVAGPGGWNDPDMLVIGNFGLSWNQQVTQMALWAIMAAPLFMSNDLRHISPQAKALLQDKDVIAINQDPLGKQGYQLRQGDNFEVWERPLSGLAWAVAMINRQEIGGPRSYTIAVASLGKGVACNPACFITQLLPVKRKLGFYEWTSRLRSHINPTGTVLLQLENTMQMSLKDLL
GAA spleen mod – qHTS Assay for Inhibitors and Activators of Human alpha-Glucosidase From Spleen Homogenate | AID 2112, 2009 | human spleen homogenate, 4-MU-alpha-glucoside fluorescence | Potency, µM (top dose mostly 79.9 µM), usual class: inhibitors | 240,000 compounds, 0.006% hits
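AC50 values come from Hill-equation fits of concentration-response data, normalized to no-enzyme and full-activity controls. Enzyme source: 1 ug human spleen homogenate; 1 mM fluorogenic 4-MU glucoside, pH 5.0 citrate buffer, 37 C, 40 min.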
GLA spleen mod – qHTS Assay for Inhibitors and Activators of Human alpha-Galactosidase From Spleen Homogenate; human spleen homogenate, 4MU-alpha-Gal fluorescence, 40 min; Potency, µM (titrated, usually from 80 µM), actives largely listed as inhibitors; 240,000 compounds, 0.008% hits; AID 2107, 2009
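Inhibition or activation of alpha-galactosidase in human spleen homogenate is scored by 4-MU fluorescence after 40 min at 37C, pH 5.0, with 1 mM substrate. AC50s come from concentration-response fitted to the Hill equation.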
Each line names hits and unclear results; the compound was inactive in the other large screens; ! = not confirmed by another sample. Only some compounds are listed: those with a hit (about 0.41% of all), similar ones and a draw of the others. Calls come from the whole dose curve; as a rule, active = well fitted curve in the direction sought with a large enough effect; inconclusive = small, poorly fitted or top-dose-only effect, or another doubt; inactive = no such curve, though single readings can be large; an effect the other way counts as inactive or inconclusive.

CCCN1CCc2cc(O)cc3c2C1Cc1ccc(O)c(O)c1-3 (stereo not drawn)	none (no result: GAA inh, GAA glycogen)
CC(C)NCC(O)COc1cccc2[nH]ccc12 (stereo not drawn)	GLA spleen mod 10µM!
CC(=O)OCC[N+](C)(C)C	GAA glycogen 9.9µM!
CN(C)C(=O)Oc1c(Cl)cc(Cl)c2ccccc12	none
Oc1cc2c(cc1O)[C@H]1c3ccccc3CN[C@@H]1CC2	GAA glycogen 2.5µM
O=[N+]([O-])c1ccc2c3c(cccc13)CC2	none (no result: GAA inh, GAA glycogen, GLA inh pH 4.5)
CC(C)NC[C@@H](O)COc1cccc2[nH]ccc12	none (no result: GAA inh, GAA glycogen)
Oc1ccccc1/C=N/NP(=S)(c1ccccc1)c1ccccc1	none
Cc1cc(C(=O)CS(=O)(=O)c2ccc(F)cc2)cc(C)c1OC(=O)N(C)C	GAA spleen mod inconclusive, GLA spleen mod 28µM
Cc1[nH]c2ccc(OC(F)(F)F)cc2c1CCNCc1cccc([N+](=O)[O-])c1	N370S GC mod 16µM (no result: GAA inh, GLA inh pH 4.5, GAA spleen mod, GLA spleen mod)
C=CCN1CCc2cccc3c2[C@H]1Cc1ccc(O)c(O)c1-3	GAA glycogen 6.3µM (no result: GAA inh, GLA inh pH 4.5, GAA spleen mod, GLA spleen mod)
CCOc1cccc(CNCCc2c(C)[nH]c3ccc(OC(F)(F)F)cc23)c1O	N370S GC mod 8.9µM (no result: GAA inh, GLA inh pH 4.5, GAA spleen mod, GLA spleen mod)
CCC1OC2(C)C(O)C(/C=C/C=C/C=C/c3oc(=O)cc(OC)c3C)OC1(C)C2OC(C)=O (stereo not drawn)	none (no result: GAA inh, GAA glycogen, GLA inh pH 4.5)
S=C=Nc1cccc2ccccc12	none (no result: GAA inh, GAA glycogen, GLA inh pH 4.5)
C[C@@H]1O[C@@H](O[C@H]2CC[C@@H](O[C@H]3[C@H](O)C[C@H](c4ccc5c(c4O)C(=O)C4=C(C5=O)[C@@]5(O)C(=O)C[C@](C)(O[C@H]6CC[C@H](O[C@H]7C=CC(=O)[C@H](C)O7)[C@H](C)O6)C[C@@]5(O)C=C4)O[C@@H]3C)O[C@H]2C)C=CC1=O	none (no result: GAA inh, GAA glycogen, GLA inh pH 4.5)
O=C1/C(=C\c2ccccc2)C[C@@]2(O)[C@H]3Cc4ccc(O)c5c4[C@@]2(CCN3CC2CC2)[C@H]1O5	none (no result: GAA inh, GAA glycogen, GLA inh pH 4.5)
O=S(=O)(O)F	none (no result: GAA inh, GAA glycogen, GLA inh pH 4.5)
CC(=O)[O-].CC(=O)[O-].O.O.[Cd+2]	none (no result: GAA inh, GAA glycogen, GLA inh pH 4.5)
Nc1ccc2c3c(cccc13)CC2	GAA glycogen 25µM
Oc1ccc(/C=N/NP(=S)(c2ccccc2)c2ccccc2)c(O)c1O	GAA inh inconclusive, GAA glycogen 16µM (no result: N370S GC mod)
Cc1onc(-c2ccccc2)c1C(=O)Nc1ccc(S(=O)(=O)N2CCCC2)cc1	GAA glycogen 14µM
c1ccc2c(c1)Nc1ccccc1S2	GAA glycogen 18µM
Cc1[nH]c2ccc(OC(F)(F)F)cc2c1CCNCc1ccc(Cl)cc1	N370S GC mod inconclusive (no result: GAA inh, GLA inh pH 4.5, GAA spleen mod, GLA spleen mod)
Oc1ccc(/C=N/NP(=S)(c2ccccc2)c2ccccc2)cc1O	GAA glycogen 16µM
